Data on one molecule can be found in ChEMBL document CHEMBL2218924, “A broad activity screen in support of a chemogenomic map for kinase signalling research and drug discovery” (Biochem J, 2013).

In assay [1] the target is T1, Serine/threonine-protein kinase TBK1 (Homo sapiens) (UniProt Q9UHD2).
T1 sequence (whole entry): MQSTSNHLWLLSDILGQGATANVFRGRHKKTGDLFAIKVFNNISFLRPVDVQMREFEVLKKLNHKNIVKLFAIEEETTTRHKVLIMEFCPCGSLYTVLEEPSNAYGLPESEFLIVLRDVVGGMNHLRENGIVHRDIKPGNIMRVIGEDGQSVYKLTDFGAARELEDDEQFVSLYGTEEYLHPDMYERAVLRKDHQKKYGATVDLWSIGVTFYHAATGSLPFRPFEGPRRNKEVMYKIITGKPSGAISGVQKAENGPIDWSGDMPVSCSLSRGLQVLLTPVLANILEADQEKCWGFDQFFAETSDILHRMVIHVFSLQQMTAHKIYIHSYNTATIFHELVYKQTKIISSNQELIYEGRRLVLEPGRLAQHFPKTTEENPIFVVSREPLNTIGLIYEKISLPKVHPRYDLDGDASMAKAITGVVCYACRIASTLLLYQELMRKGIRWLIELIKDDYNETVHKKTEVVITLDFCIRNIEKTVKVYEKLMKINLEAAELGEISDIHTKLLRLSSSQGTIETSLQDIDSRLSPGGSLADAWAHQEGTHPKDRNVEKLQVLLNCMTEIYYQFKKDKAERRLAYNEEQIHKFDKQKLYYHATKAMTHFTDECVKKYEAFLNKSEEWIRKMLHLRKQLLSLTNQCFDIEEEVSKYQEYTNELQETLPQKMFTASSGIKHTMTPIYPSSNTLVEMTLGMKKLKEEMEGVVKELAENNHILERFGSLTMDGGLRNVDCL
The following applies: at 10 µM.

For assay [2], the target named is T2, TGF-beta receptor type-1 (Homo sapiens) (UniProt P36897).
T2 sequence (whole entry): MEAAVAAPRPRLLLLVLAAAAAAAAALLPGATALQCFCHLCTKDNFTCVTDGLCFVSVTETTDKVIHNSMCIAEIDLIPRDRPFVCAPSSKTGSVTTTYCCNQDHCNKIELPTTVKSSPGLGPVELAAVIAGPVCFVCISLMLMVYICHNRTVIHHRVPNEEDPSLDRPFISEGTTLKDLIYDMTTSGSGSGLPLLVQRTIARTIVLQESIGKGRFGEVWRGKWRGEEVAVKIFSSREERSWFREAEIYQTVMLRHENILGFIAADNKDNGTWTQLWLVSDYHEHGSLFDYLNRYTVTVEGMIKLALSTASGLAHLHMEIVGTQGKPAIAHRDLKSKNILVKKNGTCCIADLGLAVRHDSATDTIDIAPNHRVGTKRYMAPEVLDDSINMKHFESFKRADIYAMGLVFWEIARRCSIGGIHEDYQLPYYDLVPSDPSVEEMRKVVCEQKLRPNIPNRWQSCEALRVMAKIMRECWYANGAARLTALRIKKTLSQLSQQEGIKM
To be noted: at 1 µM.

The target in assay [3] is T2, TGF-beta receptor type-1 (Homo sapiens). To be noted: at 10 µM.
The target in assay [4] is Insulin-like growth factor 1 receptor (Homo sapiens) (UniProt P08069). To be noted: at 1 µM.
For assay [5] the target is unchanged. To be noted: at 10 µM.
Assay [6] has as its target T3, Inhibitor of nuclear factor kappa-B kinase subunit alpha (Homo sapiens) (UniProt O15111).
T3 sequence (whole entry): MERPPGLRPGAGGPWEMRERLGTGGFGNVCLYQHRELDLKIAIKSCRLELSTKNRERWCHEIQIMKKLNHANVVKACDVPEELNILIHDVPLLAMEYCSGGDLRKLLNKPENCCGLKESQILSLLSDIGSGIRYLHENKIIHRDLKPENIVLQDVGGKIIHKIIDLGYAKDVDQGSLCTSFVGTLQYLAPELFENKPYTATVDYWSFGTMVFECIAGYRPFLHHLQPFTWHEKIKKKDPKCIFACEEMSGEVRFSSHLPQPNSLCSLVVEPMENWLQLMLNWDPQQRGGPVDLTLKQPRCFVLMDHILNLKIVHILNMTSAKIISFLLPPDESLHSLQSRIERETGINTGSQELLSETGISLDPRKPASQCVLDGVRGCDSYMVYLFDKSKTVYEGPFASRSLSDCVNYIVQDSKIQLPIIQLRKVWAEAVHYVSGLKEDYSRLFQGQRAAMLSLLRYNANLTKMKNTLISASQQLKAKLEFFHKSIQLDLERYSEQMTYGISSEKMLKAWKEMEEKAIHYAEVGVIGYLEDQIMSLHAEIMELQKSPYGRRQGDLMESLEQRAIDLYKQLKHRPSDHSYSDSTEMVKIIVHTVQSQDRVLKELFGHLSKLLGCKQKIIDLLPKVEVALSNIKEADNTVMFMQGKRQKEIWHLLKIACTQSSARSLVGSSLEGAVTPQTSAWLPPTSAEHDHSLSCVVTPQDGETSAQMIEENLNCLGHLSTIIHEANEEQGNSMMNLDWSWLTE
To be noted: at 1 µM.

Assay [7] deals with T3, Inhibitor of nuclear factor kappa-B kinase subunit alpha (Homo sapiens). The following applies: at 10 µM.
For assay [8], the target named is T4, Inhibitor of nuclear factor kappa-B kinase subunit beta (Homo sapiens) (UniProt O14920).
T4 sequence (whole entry): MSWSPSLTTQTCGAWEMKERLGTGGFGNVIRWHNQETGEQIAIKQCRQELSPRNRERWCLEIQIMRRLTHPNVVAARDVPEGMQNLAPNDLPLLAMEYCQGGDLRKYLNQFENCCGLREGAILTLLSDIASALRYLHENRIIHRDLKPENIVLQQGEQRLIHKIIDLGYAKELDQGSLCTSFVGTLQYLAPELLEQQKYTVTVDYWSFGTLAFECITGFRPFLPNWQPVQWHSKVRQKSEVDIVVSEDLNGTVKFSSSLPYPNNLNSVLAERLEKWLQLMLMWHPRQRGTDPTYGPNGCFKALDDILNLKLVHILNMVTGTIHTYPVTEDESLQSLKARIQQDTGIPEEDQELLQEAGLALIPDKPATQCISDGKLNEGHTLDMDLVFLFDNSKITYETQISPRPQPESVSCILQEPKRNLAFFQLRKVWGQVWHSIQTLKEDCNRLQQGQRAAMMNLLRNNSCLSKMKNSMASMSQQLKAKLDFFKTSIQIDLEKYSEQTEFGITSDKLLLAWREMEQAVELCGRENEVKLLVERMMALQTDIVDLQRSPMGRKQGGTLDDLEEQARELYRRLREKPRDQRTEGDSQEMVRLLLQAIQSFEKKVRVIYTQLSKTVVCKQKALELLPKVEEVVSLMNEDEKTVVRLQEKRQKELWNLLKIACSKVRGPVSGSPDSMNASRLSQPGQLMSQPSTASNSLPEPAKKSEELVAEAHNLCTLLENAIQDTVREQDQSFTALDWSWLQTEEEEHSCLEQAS
The following applies: at 1 µM.

The target of assay [9] is T4, Inhibitor of nuclear factor kappa-B kinase subunit beta (Homo sapiens). To be noted: at 10 µM.
Assay [10] concerns the target Insulin receptor (Homo sapiens) (UniProt P06213). To be noted: at 1 µM.

A word on the residual activity: it is the signal under treatment as a percentage of the control signal.

Chain of Insulin-like growth factor 1 receptor (Homo sapiens) (P08069 31-736 limits assumed): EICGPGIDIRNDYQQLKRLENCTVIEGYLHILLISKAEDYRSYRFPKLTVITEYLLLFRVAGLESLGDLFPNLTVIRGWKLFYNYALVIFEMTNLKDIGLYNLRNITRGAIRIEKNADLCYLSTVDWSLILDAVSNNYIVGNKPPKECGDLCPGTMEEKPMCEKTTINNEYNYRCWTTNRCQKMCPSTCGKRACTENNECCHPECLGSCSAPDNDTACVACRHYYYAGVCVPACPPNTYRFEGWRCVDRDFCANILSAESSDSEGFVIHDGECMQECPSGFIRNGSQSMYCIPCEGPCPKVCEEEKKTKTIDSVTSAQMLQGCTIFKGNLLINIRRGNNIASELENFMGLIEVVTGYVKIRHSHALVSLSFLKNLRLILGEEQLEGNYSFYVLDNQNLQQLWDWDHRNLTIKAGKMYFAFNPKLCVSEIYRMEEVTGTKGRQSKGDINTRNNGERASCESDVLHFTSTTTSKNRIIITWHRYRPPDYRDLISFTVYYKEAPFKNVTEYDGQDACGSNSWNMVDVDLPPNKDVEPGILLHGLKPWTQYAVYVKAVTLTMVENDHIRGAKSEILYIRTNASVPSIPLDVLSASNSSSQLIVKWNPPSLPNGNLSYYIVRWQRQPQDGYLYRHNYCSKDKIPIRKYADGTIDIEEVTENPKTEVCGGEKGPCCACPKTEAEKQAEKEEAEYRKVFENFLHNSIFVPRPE
Chain of Insulin-like growth factor 1 receptor (Homo sapiens) (P08069 741-1367 limits assumed): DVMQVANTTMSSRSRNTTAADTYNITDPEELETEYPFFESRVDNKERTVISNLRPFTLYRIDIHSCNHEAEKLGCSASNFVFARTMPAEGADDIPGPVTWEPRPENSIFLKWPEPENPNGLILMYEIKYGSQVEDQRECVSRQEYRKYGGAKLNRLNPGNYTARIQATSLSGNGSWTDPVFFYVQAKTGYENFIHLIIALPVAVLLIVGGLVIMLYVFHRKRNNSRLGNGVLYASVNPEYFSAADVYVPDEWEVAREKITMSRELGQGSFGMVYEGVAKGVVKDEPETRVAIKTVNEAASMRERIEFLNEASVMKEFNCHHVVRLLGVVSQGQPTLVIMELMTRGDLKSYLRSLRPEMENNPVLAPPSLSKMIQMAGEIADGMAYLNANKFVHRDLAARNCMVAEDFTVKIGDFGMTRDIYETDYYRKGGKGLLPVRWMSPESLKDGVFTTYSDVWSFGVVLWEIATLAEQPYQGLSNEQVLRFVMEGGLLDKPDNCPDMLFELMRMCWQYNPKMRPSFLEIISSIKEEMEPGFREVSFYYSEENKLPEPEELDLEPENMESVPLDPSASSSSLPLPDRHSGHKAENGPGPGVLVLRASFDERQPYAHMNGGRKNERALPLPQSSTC
Chain of Insulin receptor (Homo sapiens) (P06213 28-758 limits assumed): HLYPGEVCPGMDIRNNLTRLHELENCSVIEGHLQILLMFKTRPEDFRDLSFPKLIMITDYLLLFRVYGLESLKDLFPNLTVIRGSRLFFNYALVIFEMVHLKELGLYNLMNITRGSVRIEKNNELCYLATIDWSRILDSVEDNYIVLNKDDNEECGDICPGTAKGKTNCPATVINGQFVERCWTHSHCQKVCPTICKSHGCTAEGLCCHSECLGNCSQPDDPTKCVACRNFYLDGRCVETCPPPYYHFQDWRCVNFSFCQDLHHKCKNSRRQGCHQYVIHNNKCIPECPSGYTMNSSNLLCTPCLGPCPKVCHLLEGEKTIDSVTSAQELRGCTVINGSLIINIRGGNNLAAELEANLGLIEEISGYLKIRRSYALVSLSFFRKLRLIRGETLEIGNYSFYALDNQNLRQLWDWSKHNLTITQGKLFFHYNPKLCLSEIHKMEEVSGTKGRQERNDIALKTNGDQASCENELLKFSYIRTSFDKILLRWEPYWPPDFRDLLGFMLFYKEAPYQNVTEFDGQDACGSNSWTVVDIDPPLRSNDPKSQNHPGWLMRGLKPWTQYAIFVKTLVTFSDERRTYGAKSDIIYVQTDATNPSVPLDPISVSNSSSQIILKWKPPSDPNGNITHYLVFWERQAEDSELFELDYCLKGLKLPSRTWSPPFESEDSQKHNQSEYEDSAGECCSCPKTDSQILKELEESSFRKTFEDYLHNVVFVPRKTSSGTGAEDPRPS
Chain of Insulin receptor (Homo sapiens) (P06213 763-1382 limits assumed): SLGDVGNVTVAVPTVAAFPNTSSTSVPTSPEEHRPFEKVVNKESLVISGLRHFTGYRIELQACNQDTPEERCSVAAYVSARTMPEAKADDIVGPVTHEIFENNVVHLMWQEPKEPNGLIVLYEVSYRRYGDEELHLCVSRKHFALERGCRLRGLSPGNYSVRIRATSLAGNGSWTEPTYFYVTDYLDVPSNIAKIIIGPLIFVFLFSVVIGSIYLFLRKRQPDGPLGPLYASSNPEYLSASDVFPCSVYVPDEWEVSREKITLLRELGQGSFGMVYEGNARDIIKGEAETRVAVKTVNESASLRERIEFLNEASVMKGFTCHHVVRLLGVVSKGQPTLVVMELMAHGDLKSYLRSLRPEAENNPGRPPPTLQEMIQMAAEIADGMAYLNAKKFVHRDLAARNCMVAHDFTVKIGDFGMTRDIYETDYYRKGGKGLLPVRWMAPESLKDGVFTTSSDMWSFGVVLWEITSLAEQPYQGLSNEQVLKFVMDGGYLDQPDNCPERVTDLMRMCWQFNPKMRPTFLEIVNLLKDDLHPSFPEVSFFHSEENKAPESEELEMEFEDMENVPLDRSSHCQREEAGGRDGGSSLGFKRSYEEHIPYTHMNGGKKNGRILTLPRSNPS

For the molecule `O=Nc1c(-c2c(O)[nH]c3ccccc23)[nH]c2ccccc12`, the residual activity in assay [1] is 1%; in [2] it was 104%; in assay [3] it was 73%; in assay [4], 40%; in assay [5], 20%; in assay [6] it was 76%. Further, the residual activity in [7] is 57%; in assay [8], 87%; in [9], 67%; in assay [10], 17%.
